# In PubChem BioAssay AID1010 (Sanford-Burnham Center for Chemical Genomics, 2008):
# About 160 (0.33%) of roughly 48,000 compounds were called active. The sample holds actives, similar compounds and a random draw of the others, so the mix is not that of the screen.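 The calls were made as follows: active = survival measured by cellular ATP above 50% at 15 µg/ml in the first screen; inactive = the rest.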
# Assay: protection against thapsigargin ER stress killing – CSM14.1 cells, ATP luminescence, primary screen (AID 1010);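 also: cell death triggered by about 15 µM thapsigargin; ATP read 24 h after thapsigargin was added; plate controls were thapsigargin with DMSO for no effect and DMSO without thapsigargin for full effect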
# Settings: CSM14.1 thapsigargin ER stress survival, stronger effect = higher value, screened at 15 µg/mL (by protocol)
row,SMILES,relative survival (cellular ATP)
1,C/C(Cn1nnc([N+](=O)[O-])n1)=N/NC(=O)Cc1ccccc1,-8.3% (inactive)
2,O=C1OC(c2ccc(NC(=O)C(F)(F)F)cc2)(c2ccc(NC(=O)C(F)(F)F)cc2)c2ccccc21,6.6% (inactive)
3,CC(=O)N1C(=O)c2cccc3cccc1c23,17.3% (inactive)
4,CCn1c(C(O)c2cc(OC)ccc2OC)nc2ccccc21 (centres undefined),1.7% (inactive)
5,CCSc1nnc2c(n1)OC(c1ccc(-c3ccc(Cl)cc3)o1)Nc1ccccc1-2 (centres undefined),4.5% (inactive)
6,O=C(O)CCN1C(=O)/C(=C/c2ccc(-c3cc(Cl)ccc3Cl)o2)SC1=S,64% (active)
7,COC(=O)C1=C(C)NC2=C(C(=O)c3ccccc32)C1c1ccc(-c2ccc([N+](=O)[O-])cc2C)o1 (centres undefined),7.6% (inactive)
8,O=C1C=CC(=O)N1Nc1c(Cl)cc(Cl)cc1Cl,-7.8% (inactive)
9,Cc1nn(C(=O)C23CC4CC(CC(C4)C2)C3)c(C)c1Sc1ccc([N+](=O)[O-])cc1,6.7% (inactive)
10,CCOC(=O)C(=Cc1ccc(-c2cccc(Cl)c2Cl)o1)C(=O)OCC,5.9% (inactive)
11,COC(=O)C(NC(=O)CCC1CCCCC1)C12CC3CC(CC(C3)C1)C2 (centres undefined),13.9% (inactive)
12,CC(NC(=O)C(F)(Cl)C(F)(F)F)c1ccccc1 (centres undefined),-2.2% (inactive)
13,COc1ccc(-c2cc(C(=O)Nc3c(C)cccc3C)c3ccccc3n2)cc1,0.1% (inactive)
14,COc1ccccc1/C=C1/SC(=S)N(CCC(=O)N2c3ccccc3Sc3ccc(Cl)cc32)C1=O,10% (inactive)
15,CCOC(=O)c1ccc(NS(=O)(=O)c2cc(C(=O)Nc3ccccc3)ccc2C)cc1,4.6% (inactive)
16,COc1ccc(C(=O)NC(N2CCCCC2)C(Cl)(Cl)Cl)cc1OC (centres undefined),3.6% (inactive)
17,NNC(=O)c1n[nH]c2c1CCCCCCCCCC2,-1.8% (inactive)
18,Cc1ccc(Cl)cc1NC1=CC(=O)CC(C)(C)C1,10.7% (inactive)
19,Cc1[nH]n(-c2ccccc2)c(=O)c1C(c1ccc(C(F)(F)F)cc1)c1c(C)[nH]n(-c2ccccc2)c1=O,4.8% (inactive)
20,CCOC(=O)C1=NN(C(=O)c2ccc(Cl)cc2)C(O)(C(C)(C)C)C1 (centres undefined),11.8% (inactive)
21,NC1=NC(=O)/C(=C/c2ccc(OCc3cccc4ccccc34)cc2)S1,2.9% (inactive)
22,CCOc1cc(C=C2C(=O)c3ccccc3C2=O)ccc1OCc1ccc(Cl)cc1Cl,11.4% (inactive)
23,O=C(COc1ccccc1)Nc1cccc(NC(=O)c2ccco2)c1,9% (inactive)

row,SMILES,relative survival (cellular ATP)
1,CS(=O)(=O)N1CCN(Cc2ccc(Br)cc2)CC1,-1.6% (inactive)
2,CC(=O)C1=C(O)C(=O)N(CC2CCCO2)C1c1ccc(C(C)C)cc1 (centres undefined),-5.9% (inactive)
3,CCc1cccc(C)c1NC(=O)c1ccc(C)c([N+](=O)[O-])c1,0.4% (inactive)
4,CC1=NN(c2ccc(S(N)(=O)=O)cc2)C(=O)/C1=C\c1ccc(-c2cc([N+](=O)[O-])ccc2C)o1,-4.8% (inactive)
5,C=CCOc1cccc(/C=N/NS(=O)(=O)c2ccc(Cl)cc2)c1,3.1% (inactive)
6,CCOc1ccc(/C=N/N2CCN(c3ccccc3OC)CC2)cc1OC,5.2% (inactive)
7,CCO/N=C1/CC(c2ccccc2)Cc2onc(C)c21 (centres undefined),13.2% (inactive)
8,COc1ccccc1-n1cnc2cc(NC(=O)c3ccccc3)ccc21,97.4% (active)
9,COc1ccc(C2CC(=O)C3=C(C2)Nc2ccccc2NC3c2cc3c(cc2[N+](=O)[O-])OCO3)cc1 (centres undefined),-4.3% (inactive)
10,O=C(CCCN1C(=O)c2cccc3cccc(c23)C1=O)N1CCN(Cc2ccc3c(c2)OCO3)CC1,77.5% (active)
11,CC1(C)CC(=O)C2=C(C1)NC1=C(C(=O)CC(C)(C)C1)C2c1ccccc1Cl,9.2% (inactive)
12,CSCCOC(=O)COc1ccc(/C=N/NC(=O)c2ccc(CN3CCOCC3)cc2)cc1,9.5% (inactive)
13,COc1ccc(NC2SC(=O)NC2=O)cc1 (centres undefined),11.7% (inactive)
14,CN(C1=NS(=O)(=O)c2ccccc21)c1ccccc1,3.5% (inactive)
15,CC(=O)Oc1ccc2occ(C(=O)c3ccc(C)cc3)c2c1,-6.1% (inactive)
16,NS(=O)(=O)c1ccc(CCNC(=O)c2cccs2)cc1,-2.4% (inactive)
17,Clc1ccc(/C=N\N2CCN(C(c3ccccc3)c3ccccc3)CC2)cc1,9.1% (inactive)
18,CONC(=O)c1ccc(C(=O)c2cc(OC)ccc2OC)cc1,6.5% (inactive)
19,COc1ccc(C2CC(=O)C3=C(C2)Nc2ccccc2NC3c2cccc(Cl)c2)cc1 (centres undefined),6.7% (inactive)
20,COc1ccc(C2C3=C(CC(C)(C)CC3=O)Nc3ccccc3N2C(=O)c2ccc(Cl)cc2)cc1OC (centres undefined),59.4% (active)
21,COC(=O)C1=C(C)N=c2s/c(=C\c3ccc(N(C)C)cc3)c(=O)n2C1c1ccccc1Cl (centres undefined),0.6% (inactive)
22,O=C(O)c1cc(-c2ccc(/C=N/Nc3ccc(Cl)c(Cl)c3)o2)ccc1Cl,-2.2% (inactive)
23,O=C(NCCc1ccccc1)/C(=C/c1ccc(-c2cccc([N+](=O)[O-])c2)o1)NC(=O)c1ccccc1,8.1% (inactive)

row,SMILES,relative survival (cellular ATP)
1,O=C(NC1CCCCCC1)c1ccc([N+](=O)[O-])o1,-27.9% (inactive)
2,CC1(C)CC(=O)C2=C(C1)Nc1ccccc1N(C(=O)Cc1ccccc1)C2c1cccc(F)c1 (centres undefined),0.5% (inactive)
3,CCOC(=O)CCc1c(C)nc2c(C)c(-c3ccc(C)cc3)[nH]n2c1=O,8.2% (inactive)
4,CC(=O)Nc1ccc(C(=O)N2CCN(c3ccccc3)CC2)cc1,-6.3% (inactive)
5,COc1ccc(NC(=O)/C(C#N)=C/c2ccccc2[N+](=O)[O-])cc1,2.4% (inactive)
6,Cc1ccc(C2=NNC(c3ccc(Cl)cc3Cl)S2)cc1 (centres undefined),-7.4% (inactive)
7,COc1ccc(C(=O)Nc2sc3c(c2C(N)=O)CCCC3)cc1,13.7% (inactive)
8,COc1cc(OC)cc(C(=O)Nc2cccc(S(N)(=O)=O)c2)c1,-2.7% (inactive)
9,CC(=O)c1c(-c2ccccc2)c2cc(C)ccc2[nH]c1=O,-1.1% (inactive)
10,COc1ccccc1C(=O)NN1C(=O)/C(=C2/C(=O)N(CC(=O)O)c3ccccc32)SC1=S,25.3% (inactive)
11,Cc1c(OCC(=O)N(C)C)ccc2c3c(c(=O)oc12)CCCC3,4.4% (inactive)
12,COc1ccc(C2/C(=C(\O)c3ccc(Cl)cc3)C(=O)C(=O)N2CCCn2ccnc2)cc1 (centres undefined),13% (inactive)
13,OC1(C#Cc2ccccc2)CCN(Cc2ccccc2)CC1,-6% (inactive)
14,CCN(CC)c1ccc(Nc2nc(-c3sc(C)nc3C)cs2)cc1,49.2% (inactive)
15,O=C(Nc1ccc(Cc2ccncc2)cc1)C(c1ccccc1)c1ccccc1,43.5% (inactive)
16,CC(=O)Nc1ccc(NC(=O)c2ccccc2-c2ccccc2C(=O)O)cc1,7.5% (inactive)
17,O=C(O)CCCNC(=O)c1ccccc1NC(=O)c1ccccc1,7.8% (inactive)
18,CC(=O)Nc1ccc(S(=O)(=O)Nc2ccc(Br)c(Cl)c2)cc1,5.8% (inactive)
19,COc1ccc(C2CC(C(F)(F)F)n3nc(C(=O)NCCc4ccccc4)c(Cl)c3N2)cc1OC (centres undefined),2.7% (inactive)
20,COc1cc(/C=N/n2cnnc2)cc(Br)c1OCCOc1ccc(C(C)(C)C)cc1,6.5% (inactive)
21,CCOc1cc(C2NC(=S)NC(C)=C2C(=O)Nc2ccccc2C)ccc1O (centres undefined),-0.3% (inactive)
22,CC(C)(C)CC(C)(C)NC(=O)CSc1nc2ccccc2[nH]1,12.7% (inactive)
23,CC(N=Cc1ccccc1O)C12CC3CC(CC(O)(C3)C1)C2 (centres undefined),-0.1% (inactive)

row,SMILES,relative survival (cellular ATP)
1,COC(=O)C(C)NC(=O)CCC1CCCCC1 (centres undefined),4.2% (inactive)
2,CCOc1ccc(N2C(=O)CC(NCc3cccnc3)C2=O)cc1 (centres undefined),5.5% (inactive)
3,COC(=O)C1=C(C)NC2=C(C(=O)CC(c3ccc(OC)c(OC)c3)C2)C1c1ccc(OC)c(OC)c1 (centres undefined),8.8% (inactive)
4,COc1cccc(/C=N/N2CCN(Cc3ccc(Cl)cc3)CC2)c1,-4.1% (inactive)
5,COc1cccc(/C=N/NC(=O)c2cc(-c3ccc4ccccc4c3)n[nH]2)c1,5.9% (inactive)
6,O=C(NCc1ccncc1)c1cccc([N+](=O)[O-])c1,2.2% (inactive)
7,Cc1cccc(C)c1OCC(=O)Nc1sc2c(c1C(N)=O)CCC2,10.1% (inactive)
8,Cc1c(OCC(=O)c2ccc(F)cc2)ccc2c3c(c(=O)oc12)CCCC3,0.4% (inactive)
9,COCCCN1C(=O)c2cccc3cccc(c23)C1=O,0.8% (inactive)
10,O=[N+]([O-])c1ccc(C2Nc3ccc(Br)cc3C3C=CCC32)cc1 (centres undefined),6.4% (inactive)
11,Cc1c(C#N)c2nc3ccccc3n2c(=O)/c1=C\c1c(O)n(-c2ccc(Br)cc2)[nH]c1=O,-1.2% (inactive)
12,COc1ccc(C2Sc3ccccc3NC3=C2C(=O)c2ccccc23)cc1 (centres undefined),5.1% (inactive)
13,O=C(NCc1cccnc1)c1cnn2c(C(F)(F)F)cc(-c3cccs3)nc12,2.5% (inactive)
14,CCN(C(=O)c1ccccc1)c1ccccc1,-4.6% (inactive)
15,O=C(CSc1nnc(-c2cccs2)n1-c1ccccc1)c1cccc([N+](=O)[O-])c1,-3.1% (inactive)
16,O=S(=O)(O)c1cc(-n2nc3ccc4c(S(=O)(=O)O)cccc4c3n2)ccc1/C=C/c1ccccc1,6.1% (inactive)
17,COc1ccc(C2CC(=O)C3=C(C2)Nc2ccccc2NC3c2ccc(SC)cc2)cc1 (centres undefined),7.4% (inactive)
18,CCN(C(=O)c1sc(NC(=O)c2ccc(Cl)cc2)c(C#N)c1C)C1CCCCC1,2.3% (inactive)
19,C/C(CC(=O)Nc1ccc(Nc2ccccc2)cc1)=N\NC(=O)c1ccccc1C,16.5% (inactive)
20,O=C(CCN1C(=O)c2cccc3cccc(c23)C1=O)OCCCc1ccncc1,5.7% (inactive)
